Only some compounds are listed: those with a hit (about 21% of all), similar ones and a draw of the others.
D3 antag: qHTS of D3 Dopamine Receptor Antagonist: qHTS; D(3) dopamine receptor (Homo sapiens), P35462; D3R cells, DiscoveRx beta-arrestin luminescence, antagonist mode; active compounds read low; max response, negative = inhibition, %; actives 2.5% (n = 360,000); in the data active = max response below about -50%; inconclusive = no clear call, values can overlap the other calls; note: % is set by controls: 0 for no effect and ±100 for the full control effect
Target sequence (P35462 whole entry, looked up): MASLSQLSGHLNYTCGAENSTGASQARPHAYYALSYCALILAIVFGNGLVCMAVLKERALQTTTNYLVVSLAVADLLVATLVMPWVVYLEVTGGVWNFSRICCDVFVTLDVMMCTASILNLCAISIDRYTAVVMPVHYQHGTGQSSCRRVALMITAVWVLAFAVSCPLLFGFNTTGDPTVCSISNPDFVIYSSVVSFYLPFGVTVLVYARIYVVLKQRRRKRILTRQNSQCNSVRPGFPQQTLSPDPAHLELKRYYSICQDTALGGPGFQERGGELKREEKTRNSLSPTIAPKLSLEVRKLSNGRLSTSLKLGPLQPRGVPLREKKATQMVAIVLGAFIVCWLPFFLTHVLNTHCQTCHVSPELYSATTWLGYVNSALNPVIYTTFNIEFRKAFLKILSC
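Cells expressing the human receptor were seeded at 1500 cells/well, incubated overnight at 37 degrees C in 5% CO2, then exposed to library compounds with dopamine controls for 90 minutes at 37 degrees C before luminescent detection.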
DT40 TDP1 CPT: qHTS for Inhibitors of human tyrosyl-DNA phosphodiesterase 1 (TDP1): qHTS in cells in presence of CPT | chicken DT40 Tdp1-/-;hTDP1 cells + 20 nM CPT, ATP luminescence, 48 h | Potency, µM (titrated, usually from 46.2 µM), inactives show top-dose activity change, negative = growth inhibition, usual class: inhibitors | actives 12% (n = 420,000); note: potency is the fitted concentration of half-maximal effect; % is set by controls: 0 for no effect and ±100 for the full control effect; nearly all actives have a fitted effect of over 55% in size
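Chicken DT40 Tdp1-/- cells stably complemented with human TDP1 were seeded at 400 cells/well in medium containing 20 nM camptothecin, exposed to pin-transferred compounds, and grown at 37 °C for at least 48 hr. Viability was read as ATP luminescence.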
IL1B secr inh: qHTS for Inhibitors of Inflammasome Signaling: IL-1-beta AlphaLISA Primary Screen; THP-1 LPS/ATP IL-1B secretion, AlphaLISA, 16 h; active compounds read low; actives 4.7% (n = 360,000); activity change, % at 57.5 µM; in the data active = activity change below about -50%; inconclusive = mostly about -30% to -49%; note: % is set by controls: 0 for no effect and ±100 for the full control effect
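THP-1 cells pretreated 1 hr with compounds (up to 57.5 uM final), then stimulated with LPS (250 ng/mL final) plus ATP (1.25 mM final); secreted IL-1B measured by AlphaLISA after 16 hr, decreased signal indicating inhibition.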
ClpP mod: qHTS Assay for Activators of ClpP; purified B. subtilis ClpP, FRET peptide cleavage, 20 min; Potency, µM (series often up to 57.5 µM), for inactives: top-dose activity change, negative = active; actives 1.9% (n = 340,000); active = well fitted falling curve with a large enough effect; inconclusive = small, poorly fitted or top-dose-only effect; inactive = no such curve, though single readings can be large or run the other way; note: potency is the fitted concentration of half-maximal effect; the source files actives as falling curves though it sought activators and does not explain the sign; nearly all actives have a fitted effect of over 65% in size
Target sequence (P80244 whole entry, looked up): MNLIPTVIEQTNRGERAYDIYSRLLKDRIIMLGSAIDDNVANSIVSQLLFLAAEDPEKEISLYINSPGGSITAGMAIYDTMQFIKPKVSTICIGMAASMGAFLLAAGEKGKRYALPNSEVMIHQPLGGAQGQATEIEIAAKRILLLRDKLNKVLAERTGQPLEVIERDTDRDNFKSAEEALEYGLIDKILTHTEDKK
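Purified B. subtilis ClpP, 10 microg/mL final in Tris/HCl pH8 with KCl, BSA, glycerol and Tween-20, cleaved an Abz/nitrotyrosine-quenched decapeptide. Fluorescence (ex 320, em 430) was read at 0 and 20 min at room temperature. Delta was normalized to 5.8 microM ADEP and DMSO/no-enzyme controls.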
D3 ag: qHTS of D3 Dopamine Receptor Agonist: qHTS; actives 0.58% (n = 410,000); D3R DiscoveRx beta-arrestin cells, luminescence, 90 min; max activation, %; AID 652048, 2013; in the data active = max activation above about 30%; note: 0% is about no effect
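Agonist-mode cell screen: cells plated at 1500/well and incubated overnight at 37 °C, then exposed to library compounds for 90 min at 37 °C. Detection reagent was added for 30–60 min at room temperature, and luminescence was read.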
TDP1 cell noCPT: qHTS for Inhibitors of human tyrosyl-DNA phosphodiesterase 1 (TDP1): qHTS in cells in absence of CPT; DT40 Tdp1-/- hTDP1 cells, no CPT, ATP luminescence, 48 h; actives 15% (n = 420,000); Potency, µM (highest dose often 46.2 µM), for the others: at the top dose activity change, negative = growth inhibition, most hits filed as inhibitors; AID 686978, 2013; note: potency is the fitted concentration of half-maximal effect; % is set by controls: 0 for no effect and ±100 for the full control effect; nearly all actives have a fitted effect of over 55% in size
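Seeded 400 DT40-hTDP1 cells/well (vehicle DMSO, no 20 nM CPT); pinned compounds; ≥48 hr at 37 °C; CellTiter-Glo luminescence as viability measure.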
* marks the source's active call; other numbers are inactive results; ? = inconclusive; · = not tested or not shown. Unless noted, calls come from the whole dose curve; as a rule, active = well fitted inhibition curve with a large enough effect; inconclusive = small, poorly fitted or top-dose-only effect; inactive = flat fitted curve, though single readings scatter.

SMILES | D3 antag | DT40 TDP1 CPT | IL1B secr inh | ClpP mod | D3 ag | TDP1 cell noCPT
CCN(C(=O)COC(=O)CCOc1cc(C)ccc1C)c1c(N)n(Cc2ccccc2)c(=O)[nH]c1=O | 4 | 18µM* | 5 | 2% | 0 | ?
Cc1ccc2nc(-c3ccccc3)cn2c1 | 7 | ? | 0 | 14µM* | -3 | 18µM*
CC(=O)C1=C(O)C(=O)N(c2ccccn2)C1c1ccccc1[N+](=O)[O-] (stereo unspecified) | 1 | ? | 43 | · | 4 | 16µM*
[O-][n+]1c2ccccc2c2n1CCCN=C2c1ccc(Cl)cc1 | -28 | ? | 21 | -4% | 0 | -21%
Oc1ccc(/C=N/N=C/c2ccc(O)cc2)cc1 | -12 | -12% | -21 | · | 2 | -2%
CCOc1cc(N2CCOCC2)c(OCC)cc1NC(=O)c1[nH]c(C)c(C(C)=O)c1C | 13 | 8.2µM* | 18 | 0% | 0 | 5.8µM*
Brc1cccc(OCCCN2CCCCCC2)c1 | -74* | -14% | -11 | · | -17 | ?
CN(c1ccccc1)S(=O)(=O)c1ccc(NC(=O)C2CC2)cc1 | -15 | 0% | 1 | 0% | 0 | -16%
COc1ccccc1CC(NC(C)=O)C(=O)NC1CCN(S(=O)(=O)c2ccccc2)CC1 (stereo unspecified) | -15 | -4% | -5 | 1% | -9 | -18%
O=S(=O)(NC1CC1)c1ccc(Cl)cc1F | -7 | -4% | 3 | · | 7 | 14%
CCOC(=O)COc1cccc2c(=O)n(CC(=O)NCc3ccccc3)ccc12 | -13 | 1µM* | 49 | -23% | -7 | 0.65µM*
c1csc(-c2nc(CN3CCSCC3)cs2)c1 | -58* | 16% | -10 | 0% | -35 | -25%
COc1ccc(NC(=O)N2CCC3(CC2)CCN(C(=O)c2cccn2C)CC3)cc1 | · | -19% | · | · | · | ?
COc1c(C)cc(C(O)c2ncc(-c3ccccc3)[nH]2)cc1C (stereo unspecified) | 0 | ? | -60* | -1% | 8 | ?
CCOC(=O)C1CCN(c2ncnc3c2c(-c2ccccc2)cn3-c2ccc(C)c(Cl)c2)CC1 | · | 1% | · | -13% | 9 | 1%
CC(C)Oc1ccc(C2CC(=O)N(c3cccc(Br)c3)C2=O)cc1 (stereo unspecified) | 6 | -28% | -8 | 0% | 0 | -20%
Nc1c2c(nc3ccccc13)N(C1CCCCC1)CC2 | -83* | ? | · | 14µM* | 0 | ?
COc1ccccc1CN(CC(=O)NCc1ccc2c(c1)OCO2)C(=O)c1ccc2c(c1)OCCO2 | -4 | ? | 0 | 1% | 0 | 21µM*
Cc1ccc(CNC(=O)C(c2ccccc2)c2ccccc2)cc1 | 5 | -11% | 0 | · | 0 | -25%
O=C(NNC(=O)C1CCN(S(=O)(=O)c2ccc(Cl)cc2)CC1)c1ccccc1O | 9 | ? | 71 | 4% | 8 | ?
O=C(Nc1cccc(S(=O)(=O)N2CCCCCC2)c1)c1ccc(Cl)nc1 | 8 | 18µM* | ? | · | 6 | 15µM*
Cc1ccc(C(=O)Nc2ccc3c(c2)CCC3)cc1S(=O)(=O)N1CCOCC1 | -3 | ? | ? | · | 0 | ?
COc1ccc(S(=O)(=O)N(CC(=O)Nc2cc(C)cc(C)c2)c2ccc(Cl)cc2)cc1 | · | ? | · | -7% | -18 | 23µM*
COc1ccccc1N1CCN(C(=O)c2ccc3c(=O)n(Cc4ccc5c(c4)OCO5)c(=O)[nH]c3c2)CC1 | -15 | 16µM* | ? | -4% | -3 | 18µM*
COc1ccc(OC)c(CCNC(=O)c2cccc(NC(=O)C3=C(C)OCCS3)c2)c1 | 8 | ? | -12 | -1% | 4 | ?
SMILES | D3 antag | DT40 TDP1 CPT | IL1B secr inh | ClpP mod | D3 ag | TDP1 cell noCPT
COc1ccc(O)c(-c2cc(-c3ccc(F)cc3)n[nH]2)c1 | 60 | -25% | -51* | · | 2 | ?
COCCNC(=O)c1cnc2sc(N3CCC(C)CC3)nn2c1=O | · | -5% | · | 4% | -11 | -5%
COc1ccccc1C(=O)NC(=S)Nc1ccc(Cc2ccncc2)cc1 | 36 | ? | 29 | -1% | 1 | 18µM*
O=C1c2ccccc2C(=O)N1c1nc(-c2ccc(Cl)cc2)cs1 | · | ? | · | -1% | · | ?
Cc1cccc(NC(=O)NNC(=O)c2ccccn2)c1 | -4 | -2% | -12 | -3% | -3 | -26%
CC(C)c1ccc(CC(=O)N2CCC2(C)C(=O)NS(=O)(=O)c2ccc(Cl)s2)cc1 (stereo unspecified) | -2 | 3% | 42 | 0% | 6 | 11%
C=C(C)Cn1c(SCC(=O)c2ccccc2)nc2sc3c(c2c1=O)CCCC3 | · | -2% | · | 0% | 1 | ?
CCOC(=O)c1c(C)n(-c2ccccc2)c2ccc(OC(=O)c3cccc(Cl)c3)cc12 | · | ? | · | 2% | -1 | 26µM*
O=C(Nc1nnc(-c2ccco2)o1)c1ccc([N+](=O)[O-])s1 | -23 | 8.2µM* | 1 | ? | 2 | 9.2µM*
CCCCN(C)C(=O)c1sc(=O)n(Cc2ccc(Cl)c(Cl)c2)c1C | -10 | ? | 0 | 1% | -1 | 21µM*
c1ccc2c3c([nH]c2c1)CCCC3 | · | -2% | · | -13% | · | ?

Assay outcomes: PubChem, National Center for Advancing Translational Sciences (NCATS)
